Assay outcomes as filed in PubChem BioAssay.
Many of the other results were omitted from the sample, so hits are more common in it than they were.
HT1080 IDH1KD tx: HT-1080 IDH1 knockdown cell toxicity (counter line); HT-1080 IDH1 knockdown viability, ATP luminescence, 48 h; Potency, µM (series often up to 46.1 µM), actives largely listed as cytotoxic; 360,000 tested, 2% active; AID 686971
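Luminescent ATP read-out (CellTiter-Glo, 10 min at room temperature) after 48 h compound exposure at 37 °C gave viability of IDH1-knockdown HT-1080 cells. Activity was normalised to DMSO and cell-free wells, then fitted as concentration-response curves.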
DT40 TDP1 CPT: DT40-hTDP1 cell growth loss with CPT | chicken DT40 Tdp1-/-;hTDP1 cells + 20 nM CPT, ATP luminescence, 48 h | Potency, µM (top dose mostly 46.2 µM), actives largely listed as inhibitors | 420,000 tested, 12% active; further: nearly all actives have a fitted effect of over 55% in size
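Cell growth measured by CellTiter-Glo luminescence after a minimum 48 h, 37 C compound exposure with 20 nM CPT in Tdp1-knockout DT40 cells stably expressing hTDP1, seeded 400/well; qHTS titration format.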
HT1080-NT tox: kills 2HG-producing HT-1080-NT fibrosarcoma cells | HT-1080-NT fibrosarcoma viability, CellTiter-Glo ATP luminescence, 48 h | AID 686970 | 360,000 tested, 1.6% active | Potency, µM (highest dose often 46.1 µM), usual class: cytotoxic;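 further: NT is the 2HG producing partner of a matched IDH1 knockdown line; nearly all actives have a fitted effect of over 55% in size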
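HT-1080-NT fibrosarcoma cells (2HG-overproducing), 750 cells/well in RPMI with 5% FBS, dosed after 2 h and incubated 48 h at 37C. CellTiter-Glo luminescence normalized to DMSO and no-cell wells; concentration-response curves fitted and classed.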
ALOX12 inh: inhibitors of human 12S-lipoxygenase ALOX12. P18054. purified 12hLO, xylenol orange hydroperoxide absorbance. Potency, µM (highest dose often 108 µM), hits mostly inhibitors. 580,000 tested, 1.1% active. AID 1671190
Target sequence (P18054 whole entry, looked up): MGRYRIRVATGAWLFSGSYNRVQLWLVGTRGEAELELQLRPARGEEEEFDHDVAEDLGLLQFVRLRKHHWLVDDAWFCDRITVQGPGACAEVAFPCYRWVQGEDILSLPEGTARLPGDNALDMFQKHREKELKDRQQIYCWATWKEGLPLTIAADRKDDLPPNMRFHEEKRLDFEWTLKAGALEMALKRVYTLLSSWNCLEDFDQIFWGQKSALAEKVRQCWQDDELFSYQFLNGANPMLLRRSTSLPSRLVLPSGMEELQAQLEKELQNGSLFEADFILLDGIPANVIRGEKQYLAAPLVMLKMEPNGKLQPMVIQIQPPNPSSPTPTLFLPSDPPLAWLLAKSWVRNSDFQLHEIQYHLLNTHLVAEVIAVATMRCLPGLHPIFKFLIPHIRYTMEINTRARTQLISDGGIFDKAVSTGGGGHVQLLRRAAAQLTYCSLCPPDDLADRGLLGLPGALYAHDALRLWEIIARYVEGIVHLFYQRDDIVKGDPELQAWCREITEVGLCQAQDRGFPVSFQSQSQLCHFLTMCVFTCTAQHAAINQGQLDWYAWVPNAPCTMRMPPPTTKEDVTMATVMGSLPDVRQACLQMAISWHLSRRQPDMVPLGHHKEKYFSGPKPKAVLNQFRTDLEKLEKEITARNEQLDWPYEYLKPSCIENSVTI
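Hydroperoxide product was detected by ferrous iron/xylenol orange as the 573 to 405 nm absorbance ratio. Arachidonic acid at 40 uM (final) was turned over for 30 min at room temperature by 150 nM human 12hLO, pH 7.0 Hepes buffer, after 15 min compound preincubation.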
IL1B secr inh: inflammasome signaling inhibition, IL-1 beta readout. THP-1 LPS/ATP IL-1B secretion, AlphaLISA, 16 h; active compounds read low. activity change, % at 57.5 µM. 360,000 tested, 4.7% active; in the data active means activity change below about -50%; inconclusive means mostly about -30% to -49%
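Secreted IL-1B measured by AlphaLISA bead assay after 16 h compound exposure of THP-1 cells; compounds (final up to 57.5 uM) added 1 h before LPS (250 ng/mL) and ATP (1.25 mM) stimulation; lower signal means less secretion.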
TDP1 cell noCPT: qHTS for Inhibitors of human tyrosyl-DNA phosphodiesterase 1 (TDP1): qHTS in cells in absence of CPT; 420,000 tested, 15% active; DT40 Tdp1-/- hTDP1 cells, no CPT, ATP luminescence, 48 h; Potency, µM (highest dose often 46.2 µM), usual class: inhibitors; further: nearly all actives have a fitted effect of over 55% in size
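Luminescent ATP content (CellTiter-Glo) served as the growth readout. Knockout chicken DT40 cells expressing human TDP1 were exposed to compounds without camptothecin for a minimum 48 hr at 37 °C.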
A number is an active result; . = inactive; ? = inconclusive; / = no result given; [ ] = dose if it differs, or a comment. Unless noted, the call rests on the fitted dose curve; in most records, active means well fitted curve in the direction sought with a large enough effect; inconclusive means small, poorly fitted or top-dose-only effect, or another doubt; inactive means no such curve, though single readings can be large; an effect the other way counts as inactive or inconclusive.

SMILES	HT1080 IDH1KD tx	DT40 TDP1 CPT	HT1080-NT tox	ALOX12 inh	IL1B secr inh	TDP1 cell noCPT
CC1CCCCC1NC(=O)CN1C(=O)CSc2cc(S(=O)(=O)N3CCCCCC3)ccc21 (centres undefined)	.	?	.	.	.	21µM
CC(=O)N1CCCC2(C1)CN(C)c1ccc(C(=O)NC(C)C)cc12 (centres undefined)	/	/	/	.	/	/
CCC(=O)Nc1cc(C(=O)NCc2ccc(C)cc2)ccc1S(=O)(=O)c1ccc(C)cc1	/	?	/	.	/	?
O=C(Nc1nc2ccc(F)cc2s1)c1ccccn1	8.2µM	0.65µM	?	.	-95	0.52µM
COC(=O)c1ccccc1NC(=O)c1ccc(-c2cccc(Cl)c2)o1	.	.	.	.	.	.
Cc1ccccc1OCc1nc(C2CN(C(=O)c3cc4ccccc4[nH]3)C2)no1	/	/	/	.	/	/
O=C(Nc1ccc(Nc2ccccc2)cc1)c1ccc(Cl)cc1	.	18µM	.	?	-62	13µM
CC(Oc1ccc(C(C)(C)C)cc1)c1ccnc2nc(/N=C/N(C)C)nn12 (centres undefined)	?	16µM	.	.	.	?
Cc1cccc(N(C)S(=O)(=O)c2ccc(-c3coc(C)n3)cc2)c1	/	/	/	.	/	/
Cc1ccc(C2NC(=O)N(CC(=O)Nc3c(C)cccc3Cl)C3=C2C(=O)OC3)cc1 (centres undefined)	/	/	/	.	/	/
CC(=NNC(=S)Nc1ccccc1)c1ccccn1	?	0.026µM	?	?	?	0.12µM
CCOC(=O)N1CCN(S(=O)(=O)c2ccc(F)c(C(=O)Nc3ccc(C(C)C)cc3)c2)CC1	.	18µM	.	.	.	18µM
Cc1ccc(C)c(CSc2nc3ccncc3n2Cc2nc(-c3ccccc3Cl)oc2C)c1	/	20.6µM	/	.	/	?
O=C(NCC1CCCC(CNC(=O)N2CCc3ccccc32)C1)N1CCc2ccccc21 (centres undefined)	20µM	.	?	.	?	.
O=C(/C=N/NC(=O)c1ccccc1Br)c1ccccc1	.	?	.	.	.	?
O=C(Nc1ccccc1C(=O)O)c1ccc(NC(=O)c2ccc(Br)o2)cc1	?	?	.	.	.	?
CCN1CCN(CCCNC(=O)CCc2nc(-c3ccc(OC)cc3)no2)CC1	.	.	.	.	.	.
CC(=O)c1ccccc1NC(=O)c1ccc2c(c1)NC(=O)C(C)S2 (centres undefined)	.	21µM	.	.	.	?
CC(C)c1c(C(=O)N(C)Cc2cccc3ncccc23)cnn1-c1nccc(-c2ccco2)n1	/	.[9.04 µM]	/	.	/	14.6µM
COc1cc(OC)cc(C(=O)N(C)CCCNC(=O)c2nc3ccccc3c(=O)[nH]2)c1	/	/	/	.	/	/
CCNC(=O)C1(C)CCCN(Cc2ccc(-c3ccccc3)o2)C1 (centres undefined)	.	23.1µM	.	.	.	23.1µM
Cc1ccc(NC(=O)CCc2ncc(-c3ccc(C)c(C)c3)o2)c(O)c1	/	/	/	.	/	/
Cc1cccc(NS(=O)(=O)c2ccc(C3CCCCC3)cc2)c1	?	21µM	?	.	.	15µM
S=C(NNC(=S)Nc1ccc(Cl)cc1)NNc1ccccc1	.	15µM	.	45µM	.	16µM
CCON1C(=O)C(C)(C)N(OCC)C(=O)C1(C)C	.	?	.	?	.	12µM
SMILES	HT1080 IDH1KD tx	DT40 TDP1 CPT	HT1080-NT tox	ALOX12 inh	IL1B secr inh	TDP1 cell noCPT
Cc1cccc(C(=O)NC(C)C(=O)OCc2cc(=O)oc3c(C)c(O)ccc23)c1 (centres undefined)	/	/	/	.	/	/
Cc1cccc(NC(=O)CSc2nc3sc(C)cc3c(=O)n2C)c1	.	?	.	?	.	23µM
Cc1cc(C)c2nc(Nc3nc(C(C)C)cc(=O)[nH]3)nc(C)c2c1	/	/	/	.	/	/
CCN1CCN(c2ccc(NC(=O)c3ccc(Cl)c(S(=O)(=O)N4CCCC4)c3)cc2)CC1	?	?	?	?	.	?
COc1ccc(CC(=O)Nc2nccs2)cc1OC	.	.	.	.	.	?
Cc1ccc(C(=O)C(C#N)C(=O)Nc2ccccc2C)cc1C (centres undefined)	/	/	/	.	/	/
COc1cc2c(C#N)c(N3CCOCC3)nc(N)c2c(N)n1	?	13µM	?	.	-54	23µM
COc1ccc(C2Cn3nnc(C(=O)N4CCN(C(=O)c5ccc(F)cc5Cl)CC4)c3CO2)cc1 (centres undefined)	/	/	/	.	/	/
COc1cc(CNC(=O)CN2CCCc3nc(C4CC4)ncc3C2=O)cc(OC)c1	/	/	/	.	/	/
O=C(NC(c1ccccc1)c1ccsc1)C1CCN(Cc2ccc(Cl)c(Cl)c2)CC1 (centres undefined)	.	?	.	.	?	?
c1ccc(N2CCN(c3cnc4ccccc4n3)CC2)cc1	.	?	.	.	.	?
Cc1ccccc1C(=O)Nc1ccc(N2CCN(C(=O)c3ccco3)CC2)cc1	.	.	.	.	?	?
O=C(CSc1cccc[n+]1[O-])Nc1ccccc1Oc1ccccc1	6.51µM	0.92µM	8.2µM	.	-102.2	1.46µM
COc1ccc(S(=O)(=O)N(Cc2ccccc2)c2ccccc2C(=O)O)cc1	.	.	.	.	.	.
Cc1cccc2cc(-c3ccccc3)c(-c3ccccc3)c[n+]12	?	8.2µM	?	.	.	7.31µM
Cc1ccc(C)c(NC(NC(=O)c2ccc(C(C)(C)C)cc2)C(Cl)(Cl)Cl)c1 (centres undefined)	/	/	/	.	/	/
COC(=O)C[C@@H]1CC[C@H](NC(=O)c2ccc3c(c2)OCO3)[C@@H](CO)O1	.	.	.	?	.	.
CC1CCN(C(c2nnnn2CCc2ccccc2)C(C)C)CC1 (centres undefined)	.	?	.	.	.	18µM
CN(C)CCCN(C(=O)CCOc1ccccc1)c1nc2ccc(F)cc2s1	21µM	2.9µM	18µM	?	-86	2.9µM
COc1ccc(-c2noc(CCC(=O)NCCN3CCN(c4ccccc4F)CC3)n2)cc1	.	16.4µM	.	.	.	14.6µM
O=S(=O)(c1cnc(Cl)c(Cl)c1)N1CCCc2ccccc21	?	18µM	?	.	-101	16µM
CN(C)C1=NC[C@H](Cc2ccccc2)N1CCCC1CCCCC1	?	7.31µM	.	?	?	6.51µM
CCOc1cc(C(=O)N2N=C(C)CC2(O)C(F)(F)F)cc(OCC)c1OCC (centres undefined)	/	/	/	.	/	/
CCOC(=O)N1CCC(n2c(SCC(=O)N3CCCC3)nc3ccccc3c2=O)CC1	.	23µM	.	.	.	18µM
O=C1CCC(=O)N1c1ccccc1-c1ccccc1	.	.	.	.	.	.
Cc1ccc(C=Nc2c(Br)cc(C)cc2Br)cc1	/	/	/	.	/	/
